The panel holds about 83,000 compounds, 20% with a hit somewhere; the sample as a whole holds those more often.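 Cell lines were cultured in 96-well plates, exposed to a single compound concentration, and assessed for percent growth 48 hours later.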 Unmarked numbers belong to inactive results. Active and inactive are the calls of the source. Rule for the calls: active = growth percent below 10; inactive = the rest.
Key:
Assay in all cases: NCI-60 one-dose screen, 48 h (100 = growth as untreated, 0 = no growth, -100 = all killed)
Conditions in all cases: 10 µM unless noted
HCT-15 colon = test system: HCT-15 colon
HT29 colon = test system: HT29 colon
SNB-75 CNS = test system: SNB-75 CNS
SNB-19 CNS = test system: SNB-19 CNS
U251 CNS = test system: U251 CNS
PC-3 prostate = test system: PC-3 prostate
SK-MEL-5 melanoma = test system: SK-MEL-5 melanoma
LOX IMVI melanoma = test system: LOX IMVI melanoma
SK-MEL-28 melanoma = test system: SK-MEL-28 melanoma
UACC-62 melanoma = test system: UACC-62 melanoma

SMILES: COc1ccc2c(c1)c(-c1nc(-c3c[nH]c4ncccc34)cs1)cn2CCN1CCOCC1
- growth (HCT-15 colon): 31.4%
- growth (HT29 colon): 45.8%
- growth (SNB-75 CNS): 49.7%
- growth (SNB-19 CNS): 67%
- growth (U251 CNS): 45.6%
- growth (PC-3 prostate): 34.1%
- growth (SK-MEL-5 melanoma): 25.4%
- growth (LOX IMVI melanoma): 45.4%
- growth (SK-MEL-28 melanoma): 68.4%

SMILES: Cc1cc(N(CCCl)CCCl)ccc1/C=N\NC(=O)c1ccncc1
- growth (HCT-15 colon): 88.9%
- growth (HT29 colon): 98.3%
- growth (SNB-75 CNS): 87.1%
- growth (SNB-19 CNS): 106%
- growth (U251 CNS): 90.5%
- growth (PC-3 prostate): 88.9%
- growth (SK-MEL-5 melanoma): 76.1%
- growth (UACC-62 melanoma): 53.1%
- growth (SK-MEL-28 melanoma): 99.7%

SMILES: O=C(Nc1ccc(O)cc1)C(Cl)(Cl)Cl
- growth (HCT-15 colon): 98.7%
- growth (HT29 colon): 105%
- growth (SNB-75 CNS): 98.5%
- growth (SNB-19 CNS): 102%
- growth (U251 CNS): 95%
- growth (PC-3 prostate): 101%
- growth (UACC-62 melanoma): 93.8%
- growth (LOX IMVI melanoma): 106%
- growth (SK-MEL-28 melanoma): 107%

SMILES: O=C(CC1(O)C(=O)Nc2ccccc21)c1ccc(C(=O)NCC2CCC3(CC2)OOC2(CCCCC2)OO3)cc1 (stereo unspecified)
- growth (HCT-15 colon): 79.9%
- growth (HT29 colon): 82.1%
- growth (SNB-75 CNS): 82.1%
- growth (SNB-19 CNS): 86.4%
- growth (U251 CNS): 63.6%
- growth (PC-3 prostate): 50.8%
- growth (UACC-62 melanoma): 63.4%
- growth (LOX IMVI melanoma): 57.3%
- growth (SK-MEL-28 melanoma): 86.4%

SMILES: CC(=O)O[C@H]1C(=O)[C@@]2(C)[C@H]([C@H](OC(=O)c3ccccc3)[C@]3(O)C[C@H](OC(=O)[C@H](OC(=O)OC[C@H]4COC(C)(C)O4)[C@@H](NC(=O)c4ccccc4)c4ccccc4)C(C)=C1C3(C)C)[C@]1(OC(C)=O)CO[C@@H]1C[C@@H]2O
- growth (HCT-15 colon): 5.28% (active)
- growth (HT29 colon): 2.46% (active)
- growth (SNB-75 CNS): -20.5% (active)
- growth (SNB-19 CNS): 11.9%
- growth (U251 CNS): 15.9%
- growth (PC-3 prostate): 21%
- growth (SK-MEL-5 melanoma): 18.2%
- growth (UACC-62 melanoma): 21.7%
- growth (SK-MEL-28 melanoma): 49.7%

SMILES: O=C(O)C1C(C(=O)O)C2(Cl)C(Cl)=C(Cl)C1(Cl)C2(Cl)Cl.[Hg] (stereo unspecified)
- growth (HCT-15 colon): 87%
- growth (HT29 colon): 82.2%
- growth (SNB-75 CNS): 86.6%
- growth (SNB-19 CNS): 96.9%
- growth (U251 CNS): 44.7%
- growth (PC-3 prostate): 76.2%
- growth (SK-MEL-5 melanoma): 85.3%
- growth (LOX IMVI melanoma): 85.2%

SMILES: OCc1ccc2c(c1)OCO2
- growth (HCT-15 colon): 104%
- growth (HT29 colon): 96.4%
- growth (SNB-75 CNS): 84.5%
- growth (SNB-19 CNS): 104%
- growth (U251 CNS): 95.8%
- growth (PC-3 prostate): 94.3%
- growth (SK-MEL-5 melanoma): 102%
- growth (LOX IMVI melanoma): 95.3%
- growth (SK-MEL-28 melanoma): 108%

SMILES: CCC(O)(CN)c1ccccc1 (stereo unspecified)
- growth (HCT-15 colon): 103%
- growth (HT29 colon): 95.6%
- growth (SNB-75 CNS): 93.5%
- growth (SNB-19 CNS): 106%
- growth (U251 CNS): 93.6%
- growth (PC-3 prostate): 87.5%
- growth (SK-MEL-5 melanoma): 98.9%
- growth (UACC-62 melanoma): 100%
- growth (SK-MEL-28 melanoma): 115%

SMILES: COc1ccc2c(c1)c(-c1nc(-c3cn(C)c4ncccc34)cs1)cn2CCN1CCOCC1
- growth (HCT-15 colon): 20.9%
- growth (HT29 colon): 25.9%
- growth (SNB-75 CNS): 63.3%
- growth (SNB-19 CNS): 33.1%
- growth (U251 CNS): 28.2%
- growth (PC-3 prostate): 17.6%
- growth (SK-MEL-5 melanoma): 30.7%
- growth (LOX IMVI melanoma): 32.5%
- growth (SK-MEL-28 melanoma): 56.1%

SMILES: COC(=O)[C@@H](C)C[C@H](Cc1ccccc1)NC(=O)c1csc([C@@H](C[C@H](C(C)C)N(C)C(=O)[C@@H](NC(=O)[C@H]2CCCN2C)C2CC2)OC(C)=O)n1
- growth (HCT-15 colon): 18.3%
- growth (HT29 colon): 6.25% (active)
- growth (SNB-75 CNS): 28.9%
- growth (SNB-19 CNS): 75.6%
- growth (U251 CNS): 8.67% (active)
- growth (PC-3 prostate): 8.37% (active)
- growth (SK-MEL-5 melanoma): -52.1% (active)
- growth (UACC-62 melanoma): 41.2%
- growth (SK-MEL-28 melanoma): 56.4%

SMILES: COC(=O)[C@@H](C)C[C@H](Cc1ccccc1)NC(=O)c1csc([C@@H](C[C@H](C(C)C)N(C)C(=O)[C@@H](NC(=O)[C@H]2CCCCN2C)C2CCCCC2)OC(C)=O)n1
- growth (HCT-15 colon): 10.8%
- growth (HT29 colon): -0.416% (active)
- growth (SNB-75 CNS): 5.81% (active)
- growth (SNB-19 CNS): 64.5%
- growth (U251 CNS): -19.4% (active)
- growth (PC-3 prostate): 5.7% (active)
- growth (SK-MEL-5 melanoma): -56.2% (active)
- growth (UACC-62 melanoma): 36.3%
- growth (SK-MEL-28 melanoma): 38%

SMILES: COC(=O)[C@@H](C)C[C@H](Cc1ccccc1)NC(=O)c1csc([C@@H](C[C@H](C(C)C)N(C)C(=O)[C@@H](NC(=O)C23CC(NC(C)=O)(C2)C3)C2CC2)OC(C)=O)n1
- growth (HCT-15 colon): 92%
- growth (HT29 colon): 20.9%
- growth (SNB-75 CNS): 14%
- growth (SNB-19 CNS): 65.3%
- growth (U251 CNS): 33.1%
- growth (PC-3 prostate): 44.4%
- growth (SK-MEL-5 melanoma): 30.5%
- growth (LOX IMVI melanoma): 31.7%
- growth (SK-MEL-28 melanoma): 61.3%

SMILES: CC(C)CCC1(CCCl)C(=O)NC(=O)NC1=O
- growth (HCT-15 colon): 98.9%
- growth (HT29 colon): 109%
- growth (SNB-75 CNS): 85.3%
- growth (SNB-19 CNS): 97.7%
- growth (U251 CNS): 94.4%
- growth (PC-3 prostate): 98.8%
- growth (SK-MEL-5 melanoma): 97.4%
- growth (UACC-62 melanoma): 97.6%
- growth (SK-MEL-28 melanoma): 98.4%

SMILES: CC[C@H](C)[C@H](NC(=O)C12C3C4C1C1C2C3C41NC)C(=O)N(C)[C@H](C[C@@H](OC(C)=O)c1nc(C(=O)N[C@@H](Cc2ccccc2)C[C@H](C)C(=O)OC)cs1)C(C)C (stereo partly specified)
- growth (HCT-15 colon): 18.4%
- growth (HT29 colon): 2.58% (active)
- growth (SNB-75 CNS): 31.4%
- growth (SNB-19 CNS): 49.6%
- growth (U251 CNS): 11.6%
- growth (PC-3 prostate): 21.2%
- growth (SK-MEL-5 melanoma): 3.34% (active)
- growth (LOX IMVI melanoma): 15.7%
- growth (SK-MEL-28 melanoma): 58.1%

SMILES: O=C(CC1(O)C(=O)Nc2ccc(Br)cc21)c1ccc(C(=O)NCC2CCC3(CC2)OOC2(CCCCC2)OO3)cc1 (stereo unspecified)
- growth (HCT-15 colon): 54.2%
- growth (HT29 colon): 47.2%
- growth (SNB-75 CNS): 64.6%
- growth (SNB-19 CNS): 61.4%
- growth (U251 CNS): 11.8%
- growth (PC-3 prostate): 38.9%
- growth (UACC-62 melanoma): 54.6%
- growth (LOX IMVI melanoma): 32.6%
- growth (SK-MEL-28 melanoma): 73.3%

SMILES: Cn1cc(-c2csc(-c3cn(CCN4CCOCC4)c4ccc(F)cc34)n2)c2cccnc21
- growth (HCT-15 colon): 19.6%
- growth (HT29 colon): 40.1%
- growth (SNB-75 CNS): 51.1%
- growth (SNB-19 CNS): 49.2%
- growth (U251 CNS): 36.9%
- growth (PC-3 prostate): 1.07% (active)
- growth (SK-MEL-5 melanoma): -28.8% (active)
- growth (LOX IMVI melanoma): 27.9%
- growth (SK-MEL-28 melanoma): 40.5%

SMILES: CCCCCCCC[N+](C)(CCCCCCCC)CCCCCCCC
- growth (HCT-15 colon): -75% (active)
- growth (HT29 colon): -100% (active)
- growth (SNB-75 CNS): -100% (active)
- growth (SNB-19 CNS): -89.6% (active)
- growth (U251 CNS): -75% (active)
- growth (PC-3 prostate): -91.3% (active)
- growth (UACC-62 melanoma): -94.5% (active)
- growth (LOX IMVI melanoma): -74.7% (active)

SMILES: CC(=O)O[C@H]1C(=O)[C@@]2(C)[C@H]([C@H](OC(=O)c3ccccc3)[C@]3(O)C[C@H](OC(=O)[C@H](OC(=O)OC[C@@H]4COC(C)(C)O4)[C@@H](NC(=O)c4ccccc4)c4ccccc4)C(C)=C1C3(C)C)[C@]1(OC(C)=O)CO[C@@H]1C[C@@H]2O
- growth (HCT-15 colon): 3.91% (active)
- growth (HT29 colon): -2.35% (active)
- growth (SNB-75 CNS): -15.6% (active)
- growth (SNB-19 CNS): 12.7%
- growth (U251 CNS): 17%
- growth (PC-3 prostate): 22.1%
- growth (SK-MEL-5 melanoma): 22%
- growth (UACC-62 melanoma): 24.2%
- growth (SK-MEL-28 melanoma): 52%

SMILES: COC(=O)[C@@H](NC(=O)c1cn(CCC2CCCCC2)c2ccccc12)C(C)(C)C
- growth (HCT-15 colon): 59.9%
- growth (HT29 colon): 69%
- growth (SNB-75 CNS): 71.2%
- growth (SNB-19 CNS): 97.5%
- growth (U251 CNS): 72.6%
- growth (PC-3 prostate): 49.7%
- growth (UACC-62 melanoma): 38.1%
- growth (LOX IMVI melanoma): 54.2%
- growth (SK-MEL-28 melanoma): 85.8%

SMILES: CNC(=O)Oc1ccc(N(C)C)cc1C(C)C
- growth (HCT-15 colon): 102%
- growth (HT29 colon): 98.2%
- growth (SNB-75 CNS): 66.5%
- growth (SNB-19 CNS): 101%
- growth (U251 CNS): 101%
- growth (SK-MEL-5 melanoma): 99.4%
- growth (UACC-62 melanoma): 102%
- growth (LOX IMVI melanoma): 105%
- growth (SK-MEL-28 melanoma): 101%

SMILES: CCCCCCCCCCCCCCCCCC1OC[C@H](COC(=O)O[C@@H](C(=O)O[C@H]2C[C@@]3(O)[C@@H](OC(=O)c4ccccc4)[C@@H]4[C@]5(OC(C)=O)CO[C@@H]5C[C@H](O)[C@@]4(C)C(=O)[C@H](OC(C)=O)C(=C2C)C3(C)C)[C@@H](NC(=O)c2ccccc2)c2ccccc2)O1 (stereo partly specified)
- growth (HCT-15 colon): 96.8%
- growth (HT29 colon): 15.7%
- growth (SNB-75 CNS): 59.1%
- growth (SNB-19 CNS): 49.6%
- growth (U251 CNS): 46.6%
- growth (PC-3 prostate): 45.2%
- growth (UACC-62 melanoma): 46.8%
- growth (SK-MEL-28 melanoma): 55.9%

Reference: PubChem BioAssay (NCI)
